Several values for one entry are separate records, joined by “and”; a condition that tells them apart may be missing. Equal values may be shown once. Results filed as inconclusive are left out. Entries that show only a call come without a potency. Some compounds were tested as several samples or in several runs, with calls that do not always agree. Activity calls are given as the source filed them. Unless noted, calls follow the shape of the full dose curve.
Columns and labels:
[1] = Nuclear factor erythroid 2-related factor 2/antioxidant responsive element (Nrf2/ARE) small molecule agonists: qHTS cell viability counter screen in human keratinocytes (AID 1919968; active = well fitted curve in the direction sought with a large enough effect in the repeat runs; an effect the other way counts as inactive or inconclusive; also: nearly all actives have a fitted effect of over 55% in size)
Outline: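 Cytotoxicity was multiplexed with the Nrf2/ARE luciferase assay in the same wells. Stably transfected HaCaT keratinocytes were treated with test compounds for 23 h at 37 C. Cell viability was then measured by CellTiter-Fluor fluorescence.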

[2] = Nuclear factor erythroid 2-related factor 2/antioxidant responsive element (Nrf2/ARE) small molecule agonists: luciferase reporter gene qHTS assay in human keratinocytes (AID 1919969); also: nearly all actives have a fitted effect of over 35% in size; also: potency is read from the fitted curve at half-maximal effect
[3] = target: Gonadotropin-releasing hormone receptor (Homo sapiens) (UniProt P30968); test: Human gonadotropin-releasing hormone receptor (GnRHR) small molecule agonists, calcium flux assay in GnRHR-HEK293 cells (AID 1920063); also: nearly all actives have a fitted effect of over 35% in size
Chain of Gonadotropin-releasing hormone receptor (Homo sapiens) (P30968 whole entry, looked up): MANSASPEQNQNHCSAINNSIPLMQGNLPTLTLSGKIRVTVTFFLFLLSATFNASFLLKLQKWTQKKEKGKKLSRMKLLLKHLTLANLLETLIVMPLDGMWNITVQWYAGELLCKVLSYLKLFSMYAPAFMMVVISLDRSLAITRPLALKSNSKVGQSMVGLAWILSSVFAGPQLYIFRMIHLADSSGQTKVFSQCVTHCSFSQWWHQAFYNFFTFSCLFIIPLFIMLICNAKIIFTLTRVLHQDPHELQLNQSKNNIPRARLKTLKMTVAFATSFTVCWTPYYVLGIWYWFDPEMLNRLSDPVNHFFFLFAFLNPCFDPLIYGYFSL
Outline: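 Agonist activity was measured as intracellular calcium flux in HEK293 cells engineered to stably express human GnRHR. After dye loading for 1 hour at 37 C, compounds in DMSO were added and fluorescence was followed for 3 minutes.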

[4] = target: KiSS-1 receptor (Homo sapiens) (UniProt Q969F8); test: Human kisspeptin (KISS1R) small molecule agonists, calcium flux assay in KISS1R-HEK293 cells (AID 1920064; active = well fitted curve in the direction sought with a large enough effect in the repeat runs; an effect the other way counts as inactive or inconclusive)
Chain of KiSS-1 receptor (Homo sapiens) (Q969F8 whole entry, looked up): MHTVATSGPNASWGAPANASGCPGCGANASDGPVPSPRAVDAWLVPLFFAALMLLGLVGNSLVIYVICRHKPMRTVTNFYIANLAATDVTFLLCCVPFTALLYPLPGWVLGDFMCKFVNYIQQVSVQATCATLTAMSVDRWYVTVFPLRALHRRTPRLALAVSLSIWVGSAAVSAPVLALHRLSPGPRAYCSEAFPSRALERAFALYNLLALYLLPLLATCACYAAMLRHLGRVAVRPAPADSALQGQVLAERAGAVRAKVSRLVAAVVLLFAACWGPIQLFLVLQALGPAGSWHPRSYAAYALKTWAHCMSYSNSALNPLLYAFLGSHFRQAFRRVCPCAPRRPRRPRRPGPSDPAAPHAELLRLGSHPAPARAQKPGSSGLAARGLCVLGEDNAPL
Outline: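 Agonist activity is monitored as intracellular calcium rise in engineered HEK293 cells carrying human KISS1R. Cells are dye-loaded for 1 h at 37 C before compound addition, and fluorescence is recorded for 3 min.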

[5] = G protein-coupled receptor (GPCR) small molecule agonists, calcium flux assay: HEK293 wild type cell line counter screen (AID 1920065)
Outline: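 Seed cells, incubate 18 h (37 C, 5% CO2); add calcium dye, 1 h at 37 C; pin-transfer compounds, ATP control or DMSO; read fluorescence 480/540 nm each second for 3 min.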

[6] = p53 small molecule agonists, cell-based qHTS assay with human liver microsomes: qHTS cell viability counter screen (AID 1963579); also: nearly all actives have a fitted effect of over 45% in size
Outline: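 Viability of p53RE-bla cells is measured as CellTiter-Glo luminescence following a 16 h, 37 C incubation with compound, liver microsomes from human donors and NADPH.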

[7] = p53 small molecule agonists, cell-based qHTS assay with rat liver microsomes: qHTS cell viability counter screen (AID 1963580); also: nearly all actives have a fitted effect of over 45% in size
Outline: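 Counter screen for cytotoxicity under metabolic activation: rat liver microsomes and NADPH, 0.5 mg/mL final each, added with compounds to p53RE-bla HCT-116 cells; 16 h at 37 C, then ATP luminescence read.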

[8] = p53 small molecule agonists, cell-based qHTS assay: qHTS cell viability counter screen (AID 1963581); also: nearly all actives have a fitted effect of over 45% in size
Outline: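 Viability was counter-screened in parallel with the p53 agonist reporter by measuring intracellular ATP luminescence in the same HCT-116 p53RE-bla wells after 16 h compound treatment at 37 C.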

[9] = p53 small molecule agonists, cell-based qHTS assay (AID 1963582; active = well fitted activation curve with a large enough effect in the signal ratio in the repeat runs, not every such curve was filed as active; the % refers to the signal ratio; also: potency is read from the fitted curve at half-maximal effect)
Outline: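 Cells carrying a p53-responsive bla reporter are treated with test compounds for 16 h at 37 C; beta-lactamase activity is then detected with LiveBLAzer B/G FRET substrate after 2 h at room temperature.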

[10] = target: 5-hydroxytryptamine receptor 2A (Homo sapiens) (UniProt P28223); test: 5-hydroxytryptamine receptor 2A (HTR2A) small molecule agonists, cell-based qHTS assay (AID 1963587); also: nearly all actives have a fitted effect of over 30% in size
Chain of 5-hydroxytryptamine receptor 2A (Homo sapiens) (P28223 whole entry, looked up): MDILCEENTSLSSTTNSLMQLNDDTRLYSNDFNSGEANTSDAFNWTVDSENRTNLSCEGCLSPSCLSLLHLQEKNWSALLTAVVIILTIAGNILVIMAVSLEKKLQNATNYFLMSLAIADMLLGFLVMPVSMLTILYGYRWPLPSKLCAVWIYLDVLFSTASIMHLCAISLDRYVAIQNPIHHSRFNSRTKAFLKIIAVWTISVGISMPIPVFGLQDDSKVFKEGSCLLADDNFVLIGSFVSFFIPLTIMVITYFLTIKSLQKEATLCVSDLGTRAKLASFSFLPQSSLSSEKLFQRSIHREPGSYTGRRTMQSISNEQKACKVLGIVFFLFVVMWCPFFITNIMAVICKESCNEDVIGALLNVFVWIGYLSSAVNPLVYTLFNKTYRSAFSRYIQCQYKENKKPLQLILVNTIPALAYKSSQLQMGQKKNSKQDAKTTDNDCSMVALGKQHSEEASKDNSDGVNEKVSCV
Outline: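 HTR2A-CHO cells, plated 18 h at 37 C/5% CO2, dye-loaded 1 h at 37 C; compounds in DMSO added by pin tool (agonist mode). Intracellular calcium flux read as kinetic fluorescence on FDSS over 2 min at 1 s intervals.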

[11] = target: Muscarinic acetylcholine receptor M1 (Homo sapiens) (UniProt P11229); test: Cholinergic receptor muscarinic 1 (CHRM1) small molecule antagonists, cell-based qHTS assay (AID 1963588); also: nearly all actives have a fitted effect of over 40% in size; also: potency is read from the fitted curve at half-maximal effect
Chain of Muscarinic acetylcholine receptor M1 (Homo sapiens) (P11229 whole entry, looked up): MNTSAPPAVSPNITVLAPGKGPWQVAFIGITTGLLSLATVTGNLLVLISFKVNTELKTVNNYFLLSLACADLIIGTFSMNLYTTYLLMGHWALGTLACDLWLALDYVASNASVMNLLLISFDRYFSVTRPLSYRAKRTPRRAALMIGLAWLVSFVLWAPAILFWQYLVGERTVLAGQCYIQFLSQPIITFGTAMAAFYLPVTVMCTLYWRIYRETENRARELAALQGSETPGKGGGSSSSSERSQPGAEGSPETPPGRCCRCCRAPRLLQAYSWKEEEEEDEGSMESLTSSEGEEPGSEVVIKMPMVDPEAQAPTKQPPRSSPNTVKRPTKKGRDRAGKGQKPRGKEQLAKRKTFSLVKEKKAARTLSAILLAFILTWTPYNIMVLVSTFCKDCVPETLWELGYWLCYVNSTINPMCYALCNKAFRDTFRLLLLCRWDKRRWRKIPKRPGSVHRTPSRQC
Outline: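 Compounds were tested at 15 concentrations in three independent runs. Dye-loaded CHRM1-CHO cells were exposed 5 min at room temperature before stimulation by acetylcholine added at 50nM. Intracellular calcium was read kinetically on FDSS for 3 min.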

[12] = target: Beta-2 adrenergic receptor (Homo sapiens) (UniProt P07550); test: Adrenergic beta2 receptor (ADRB2) small molecule antagonists, cell-based qHTS assay (AID 1963592); also: series mostly up to about 92 µM; nearly all actives have a fitted effect of over 50% in size
Chain of Beta-2 adrenergic receptor (Homo sapiens) (P07550 whole entry, looked up): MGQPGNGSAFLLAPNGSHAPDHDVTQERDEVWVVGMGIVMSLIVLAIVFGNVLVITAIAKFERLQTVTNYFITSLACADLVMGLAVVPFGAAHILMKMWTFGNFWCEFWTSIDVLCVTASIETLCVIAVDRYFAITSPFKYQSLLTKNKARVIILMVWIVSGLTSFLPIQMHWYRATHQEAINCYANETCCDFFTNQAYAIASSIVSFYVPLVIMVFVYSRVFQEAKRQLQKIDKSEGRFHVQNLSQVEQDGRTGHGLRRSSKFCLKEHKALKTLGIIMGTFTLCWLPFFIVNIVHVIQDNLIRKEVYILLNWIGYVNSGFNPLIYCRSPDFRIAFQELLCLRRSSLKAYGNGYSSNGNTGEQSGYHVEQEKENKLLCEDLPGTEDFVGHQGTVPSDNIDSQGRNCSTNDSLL
Outline: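 Assay format: CHO-ADRB2 cells, 18-20hr seeding at 37C/5% CO2, then compound plus 1nM isoproterenol agonist mix for 0.5hr RT. Homogeneous time-resolved fluorescence cAMP detection after 1hr, expressed as 665/615 nm ratio.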

[13] = target: Beta-2 adrenergic receptor (Homo sapiens) (UniProt P07550); test: Adrenergic beta2 receptor (ADRB2) small molecule agonists, cell-based qHTS assay (AID 1963593);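 also: CHO cells stably overexpressing human ADRB2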
Outline: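 CHO cells stably over-expressing ADRB2 were plated overnight at 37C, then dosed with compounds plus a stimulation mix containing 100uM IBMX and 25uM Ro-20-1724 for 0.5hr at room temperature. cAMP was measured by HTRF competition, 1hr.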

[14] = target: D(2) dopamine receptor (Homo sapiens) (UniProt P14416); test: Dopamine D2 receptor (DRD2) small molecule agonists, cell-based qHTS assay (AID 1963594); also: nearly all actives have a fitted effect of over 35% in size
Chain of D(2) dopamine receptor (Homo sapiens) (P14416 whole entry, looked up): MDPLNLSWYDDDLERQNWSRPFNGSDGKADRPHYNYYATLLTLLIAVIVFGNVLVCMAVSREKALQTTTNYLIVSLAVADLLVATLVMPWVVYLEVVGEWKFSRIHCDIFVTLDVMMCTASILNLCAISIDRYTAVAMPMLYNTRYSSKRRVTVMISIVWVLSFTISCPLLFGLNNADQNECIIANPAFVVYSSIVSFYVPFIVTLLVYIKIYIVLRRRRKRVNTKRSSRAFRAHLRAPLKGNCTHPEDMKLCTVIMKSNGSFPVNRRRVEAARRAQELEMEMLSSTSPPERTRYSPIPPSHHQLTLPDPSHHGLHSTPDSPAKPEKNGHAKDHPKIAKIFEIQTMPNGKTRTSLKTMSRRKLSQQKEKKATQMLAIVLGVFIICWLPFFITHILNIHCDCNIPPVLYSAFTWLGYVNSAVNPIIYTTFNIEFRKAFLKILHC
Outline: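 HEK293 cells stably expressing DRD2 were cultured 24 h at 37 C, then given Ro20-1724 (0.1 mM final) and compounds for 10 min at room temperature. NKH477 (200nM) was then added for 30 min. cAMP was read by HTRF.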

[15] = target: D(2) dopamine receptor (Homo sapiens) (UniProt P14416); test: Dopamine D2 receptor (DRD2) small molecule antagonists, cell-based qHTS assay (AID 1963595; active = well fitted inhibition curve with a large enough effect in the signal ratio in the repeat runs, with a control signal flat; the % refers to the signal ratio)
Outline: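 HEK293 cells stably expressing DRD2 were preincubated with 0.1 mM Ro20-1724, then with compound for 10 min at room temperature. Cells were stimulated with 200 nM NKH477 plus 12 nM quinpirole for 30 min, and cAMP was read by HTRF.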

[16] = target: 5-hydroxytryptamine receptor 2A (Homo sapiens) (UniProt P28223); test: 5-hydroxytryptamine receptor 2A (HTR2A) small molecule antagonists, cell-based qHTS assay (AID 1963586); also: nearly all actives have a fitted effect of over 45% in size; also: potency is read from the fitted curve at half-maximal effect
Outline: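 CHO cells stably expressing human HTR2A were plated for 18 h at 37 C, then loaded with calcium dye for 1 h. Compounds were preincubated 5 min at room temperature before DOI (4 nM solution) was added. Kinetic fluorescence was read for 3 min.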

[17] = target: Muscarinic acetylcholine receptor M1 (Homo sapiens) (UniProt P11229); test: Cholinergic receptor muscarinic 1 (CHRM1) small molecule agonists, cell-based qHTS assay (AID 1963589); also: nearly all actives have a fitted effect of over 35% in size
Outline: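 Cells were plated and incubated 18 h at 37 C/5% CO2, loaded with calcium dye for 1 h at 37 C, then treated with compounds in DMSO. Fluorescence was recorded kinetically at 1 sec intervals.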

[18] = cAMP Responsive Elements (CRE) small molecule agonists, cell-based qHTS assay (AID 1963590)
Outline: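 Cells carrying a CRE-driven beta-lactamase reporter (HEK 293T) are seeded, incubated overnight (18 h), and treated with test compounds for 3 h at 37 C; reporter activity is then detected with a FRET substrate after 2 h at room temperature.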

[19] = cAMP Responsive Elements (CRE) small molecule antagonists, cell-based qHTS assay (AID 1963591; active = well fitted inhibition curve with a large enough effect in the signal ratio in the repeat runs, not every such curve was filed as active; the % refers to the signal ratio)
Outline: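 Cells (CRE-bla HEK 293T, DMEM with 10% dialyzed FBS and 25 mM HEPES) are seeded and incubated 18 h. Compounds are added with NKH477 agonist at 0.25 uM final for 3 h, then FRET substrate for 2 h.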

Compound | Potency [1] | Potency [2] | Potency [3] | Potency [4] | Potency [5] | Potency [6] | Potency [7] | Potency [8] | Potency [9] | Potency [10] | Potency [11] | Potency [12] | Potency [13] | Potency [14] | Potency [15] | Potency [16] | Potency [17] | Potency [18] | Potency [19]
CCN(CC)c1ccc2c(C)cc(=O)oc2c1 | inactive | inactive | inactive | inactive | inactive | inactive | inactive | inactive | 25.9 µM (active) and 32.4 µM (active) | inactive | inactive | inactive | inactive | inactive | inactive | – | – | – | –
C[n+]1ccn(CCO)c1 | inactive | inactive | inactive | inactive | inactive | inactive | inactive | inactive | – | inactive | inactive | inactive | – | inactive | inactive | inactive | inactive | inactive | inactive
O=C(COc1ccc(Cl)cc1)N1CCN(Cc2ccc3c(c2)OCO3)CC1 | inactive | inactive | inactive | inactive | inactive | inactive | inactive | inactive | – | – | 37.5 µM (active) and inactive | inactive | – | inactive | inactive | 29.8 µM (active) and inactive | inactive | inactive | inactive
COC(=O)/C=C/c1ccccc1 | inactive | inactive | inactive | inactive | inactive | inactive | inactive | inactive | – | inactive | inactive | – | inactive | inactive | inactive | inactive | inactive | inactive | inactive
CC(C)(C)c1cc(Cc2cc(C(C)(C)C)c(O)c(C(C)(C)C)c2)cc(C(C)(C)C)c1O | inactive | inactive | inactive | inactive | inactive | inactive | inactive | inactive | – | inactive | inactive | inactive | inactive | inactive | inactive | inactive | inactive | inactive | inactive
C=C[C@H]1CN2CC[C@H]1C[C@H]2[C@H](O)c1ccnc2ccc(OC)cc12 | inactive | inactive | inactive | inactive | inactive | inactive | inactive | inactive | – | – | inactive | inactive | – | inactive | inactive | inactive | inactive | inactive | –
O=[N+]([O-])c1ccc(/C=C/c2ccc([N+](=O)[O-])cc2S(=O)(=O)O)c(S(=O)(=O)O)c1 | inactive | inactive | inactive | inactive | inactive | inactive | inactive | inactive | – | inactive | inactive | inactive | – | inactive | – | inactive | inactive | inactive | inactive
CCc1ccccc1O | inactive | 60.8 µM (active) and inactive | inactive | inactive | inactive | inactive | inactive | inactive | – | inactive | inactive | inactive | – | inactive | inactive | inactive | inactive | inactive | inactive
CC(=O)OC/C=C(\C)CC/C=C(\C)CCC=C(C)C | inactive | inactive | inactive | inactive | inactive | inactive | inactive | inactive | – | inactive | inactive | inactive | inactive | inactive | inactive | inactive | inactive | – | inactive
CCCCC(CC)COC(C)=O (centres undefined) | inactive | inactive | inactive | inactive | inactive | inactive | inactive | inactive | – | inactive | inactive | inactive | inactive | inactive | inactive | – | inactive | inactive | –
Cc1cccnc1 | inactive | inactive | inactive | inactive | inactive | inactive | inactive | inactive | – | inactive | inactive | inactive | inactive | inactive | inactive | inactive | inactive | inactive | inactive
CC(C)c1ccc(S(=O)(=O)O)cc1 | inactive | inactive | inactive | inactive | inactive | inactive | inactive | inactive | – | inactive | inactive | inactive | inactive | inactive | – | inactive | inactive | – | inactive
COc1ccc(N)c(C)c1 | inactive | inactive | inactive | inactive | inactive | inactive | inactive | inactive | – | inactive | – | inactive | – | inactive | inactive | inactive | inactive | inactive | inactive

Source: PubChem BioAssay (Tox21)
